From PubChem
DAX1 inh-1: inhibitors of DAX1 repression of SF-1 activated StAR promoter; HEK293T StAR-luciferase reporter, SF-1/DAX-1 repression relief; inhibition, % at 6.8 µM; 370,000 tested, 1.1% active; AID 652010;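 active = inhibition above the mean over all tested compounds plus 3 SD, cut at about 3.6% in these data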;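 note: 0% = DAX-1 cells with DMSO and 100% = cells lacking DAX-1 with DMSO; higher inhibition means more luminescence from relief of DAX-1 repression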
hcDAF-12 act: H. contortus DAF-12 activation, primary screen. HEK293 hcDAF-12 lit1-tk-luc reporter, luminescence; 0% DMSO, 100% Δ7-dafachronic acid. activation, % at 6.8 µM. 370,000 tested, 1.4% active;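 active = activation above the mean of all tested compounds plus 3 SD, cut at about 5.5% in these data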;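 note: 100% = response to 3 µM Δ7-dafachronic acid high control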
DAX1 inh-2: NR0B1 (DAX1) inhibition. inhibition, % at 6.75 µM. 340,000 tested, 0.99% active. HEK293 Gal4-DAX1 luciferase reporter, luminescence. P51843. AID 504766;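 active = inhibition above the mean over all tested compounds plus 3 SD, cut at about 4.2% in these data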;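 note: 0% = DAX1-transfected cells with DMSO and 100% = empty-vector control cells with DMSO; inhibition shows as a rise in luminescence from relieved DAX1 repression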
Target sequence (P51843 207-470 limits assumed): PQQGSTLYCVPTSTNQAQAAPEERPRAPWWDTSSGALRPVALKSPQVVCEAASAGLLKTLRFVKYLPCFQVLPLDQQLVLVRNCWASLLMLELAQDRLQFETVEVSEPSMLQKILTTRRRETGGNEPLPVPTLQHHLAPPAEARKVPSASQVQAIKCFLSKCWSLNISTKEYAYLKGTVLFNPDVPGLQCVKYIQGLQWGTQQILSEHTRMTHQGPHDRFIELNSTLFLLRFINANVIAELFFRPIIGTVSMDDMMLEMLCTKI
ssDAF-12 act: activates DAF-12 receptor from parasite S. stercoralis; activation, % at 6.8 µM; HEK293 ssDAF-12/GRIP1 lit1-tk-luc reporter, luminescence; % of 3 µM dafachronic acid response; AID 652126; 370,000 tested, 1% active;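 active = activation above the mean over all tested compounds plus 3 SD, cut at about 0.9% in these data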;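 note: 0% = DMSO-only wells and 100% = 3 µM delta7-dafachronic acid wells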
hgDAF-12 ag: hgDAF-12 agonism, primary luciferase screen | HEK293 GAL4-hgDAF12 UAS-luciferase reporter, agonist luminescence; normalized to butyrate control | activation, % at 6.8 µM | 370,000 tested, 1.8% active | AID 687014;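 active = activation above a cutoff set at the mean of all screened compounds plus 3 SD, cut at about 10% in these data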;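 note: 0% = DMSO wells and 100% = sodium butyrate wells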
An asterisk follows results filed as active; x = no result shown. Shown are actives, neighbours in structure and some others; about 4.1% of the full set was active somewhere.

SMILES | DAX1 inh-1 | hcDAF-12 act | DAX1 inh-2 | ssDAF-12 act | hgDAF-12 ag
Cc1cc(C)c2c(c1)c1nnc(SCCN3CCCCC3)nc1n2C | 2 | 6.1* | -2 | 1.6* | 6
Cc1[nH]n(-c2ccccc2)c(=O)c1C=NC1CCCCCC1 | 1 | 0 | 5.5* | -2 | 4
CC(C)c1ccc(/C=C/C(=O)O)cc1 | 1 | 1 | 4.3* | 0 | 2
CCC1(CC)NC(=O)N(CC(=O)N2CCc3ccccc32)C1=O | 0 | 3 | 1 | -1 | 1
CNc1cnc(-c2ccc(F)c(F)c2F)cn1 | 3.8* | 2 | x | 0 | 12*
COc1ccc2c(c1)CNC2CS(=O)(=O)NC1CCCC1 (stereo unspecified) | -1 | 2 | x | 0 | 1
Cc1cc(NC(=O)CSc2nc(C(C)C)nc3sc4c(c23)CCCC4)no1 | 1 | 0 | 0 | 1.3* | 2
CCCCc1c(-c2ccccc2OC)ncn1C(C)c1ccccc1 (stereo unspecified) | 1 | -2 | x | -2 | 0
CC(C)NC(=O)N[C@@H]1C[C@@H]2O[C@H](CO)CC[C@@H]2O[C@@H]1CCc1ccc(-c2ccccc2F)cc1 | -1 | -1 | x | -1 | 0
N/C(=N\OC(=O)c1ccc(Cl)cc1)c1ccccn1 | 4.2* | 5 | -4 | -1 | -2
COc1ccc(CNC(=O)[C@H](C)NC(=O)C2CCN(C(=O)[C@@H](N)CCSC)CC2)cc1 | 0 | -1 | 4.4* | -2 | -1
COc1ccc(NC(=O)c2ccc(NC(=O)c3cccs3)cc2)cc1 | 1 | -2 | 0 | -1 | 0
CCOc1ccc(NC(=O)c2cc(-c3ccc(Cl)cc3)nc3ccccc23)cc1 | -1 | 0 | x | -1 | 0
Cc1ccc(OCCn2c(CCNC(=O)c3ccc(F)cc3F)nc3ccccc32)cc1 | x | -1 | x | -1 | -1
CCOC12NC(=O)CC(=O)N1C(c1ccccc1)=CS2 (stereo unspecified) | 0 | 0 | 4.5* | -1 | 4
O=C(CSc1nc2ccsc2c(=O)n1CC1CCC(C(=O)O)CC1)c1ccc(F)cc1 (stereo unspecified) | -1 | -1 | 1 | -2 | 11*
COC(=O)[C@]12C[C@H](CC(=O)NCC3CCCCC3)C(=O)N(CCc3ccc(OC)c(OC)c3)C1=C[C@H](COCc1ccccc1)O[C@@H]2C | 1 | 2 | x | -1 | 1
Nn1c(Cc2cccc3ccccc23)nnc1SCc1ccccc1 | 0 | -3 | 0 | -1 | 4
O=C(Nc1ccc2c(c1)OCCO2)c1ccc(Br)o1 | 2 | 4 | 1 | 0 | 12*
COc1ccc(C2CC(c3ccccc3C)n3nc(N)nc3N2)cc1 (stereo unspecified) | 0 | 1 | 5.1* | -2 | -1
Cc1c(CCC(=O)NCC(=O)O)c(=O)oc2cc3occ(-c4ccccc4)c3cc12 | 1 | -2 | -2 | -1 | -3
COCCCn1c(SCC(=O)Nc2ccc(C(C)=O)cc2)nc2ccccc2c1=O | -1 | 0 | 3 | -1 | 11*
COc1cccc(C(=O)Nc2ccc(C(=O)NCC3COc4ccccc4O3)cc2)c1 (stereo unspecified) | -2 | -5 | x | -1 | 0
O=C(Nc1c(-c2ccc(C(F)(F)F)cc2)nc2ncccn12)c1ccc(F)cc1 | -1 | 1 | x | -1 | 6
COc1cc(O)sc1C=Nc1ccc(Cl)cc1Cl | 1 | 0 | 2 | 1.1* | -1
SMILES | DAX1 inh-1 | hcDAF-12 act | DAX1 inh-2 | ssDAF-12 act | hgDAF-12 ag
NC(=O)c1ccccc1NC(=O)CN1CCN(Cc2ccccc2)CC1 | 0 | 1 | 0 | -1 | 1
COc1ccc(Cn2ccc3ccc(-c4ccc5ccn(C(=O)C6CC6)c5c4)cc32)cc1 | 0 | 2 | x | 0 | 8
Cc1nc(N)sc1-c1csc(Nc2cccc(O)c2)n1 | 0 | 1 | 0 | 0 | 1
CC1CCN(S(=O)(=O)c2ccc(NC(=O)CCN3C(=O)C4CC=CCC4C3=O)cc2)CC1 (stereo unspecified) | -2 | 0 | 0 | -1 | 2
O=C(Nc1cccc(Cl)c1)OCCOC(=O)Nc1cccc(Cl)c1 | 0 | -1 | -1 | -1 | 3
COc1cc(SC)ccc1C(=O)OCC(=O)NCC(C)C | 1 | 0 | 4.3* | -1 | 1
O=C(COc1nncc2ccccc12)Nc1ccc(F)c(F)c1 | 0 | 0 | 5.7* | -2 | -3
Cc1ccc(O)c(NC(=S)NC(=O)/C=C/c2ccco2)c1 | -1 | 4 | 0 | 0 | 12*
Cn1cc(/C=C2\SC(=S)N(NC(=O)c3ccccc3)C2=O)c2ccccc21 | -1 | 4 | 0 | 1.0* | 1
CN(C)C(=O)N1CCN(c2nc(-c3ccccc3)cs2)CC1 | 1 | 0 | 4.6* | -1 | 10
C=CCNC(=O)CCc1nnc(C2(c3ccc(Cl)cc3)CCC2)o1 | 1 | 3 | 1 | -1 | 12*
C/C(Cc1ccccc1)=N/NC(=O)CNC(=O)C(c1ccccc1)c1ccccc1 | 0 | 6.0* | 0 | 0 | 0
O=C(NCC(c1ccco1)N1CCCC1)c1ccccc1Sc1ccc(C(F)(F)F)cc1[N+](=O)[O-] (stereo unspecified) | 0 | 2 | 0 | 1.1* | 2
COc1ccc(-n2c(SCC(=O)Nc3cc(C)on3)nc3c([nH]c4ccccc43)c2=O)cc1 | 3 | 3 | 0 | 1.1* | 4
O=C(Cc1ccccc1[N+](=O)[O-])N1CCOCC1 | 0 | 0 | 1 | -1 | 1
O=C(N/N=C1\CCc2ccccc21)c1ccccc1O | 4.4* | 6.1* | 0 | 1 | 8
COc1ccc(-c2cn(-c3cccc(C)c3)c(=O)[nH]2)cc1OC | 2 | 0 | 1 | -1 | 6
COc1ccc(CSc2nnc(SCC(=O)Nc3ccc4c(c3)OCO4)s2)cc1 | 0 | -1 | x | -1 | 3
COc1ccc(-c2c(Cc3ccccc3)nc(NC(=O)c3ccccc3)n2Cc2ccccc2)cc1 | 1 | -2 | x | -2 | 0
CN(CCCC1CCCC1)C(=O)CCc1nnc(-c2ccccc2)o1 | 1 | 3 | 5.4* | 0 | 12*
COc1ccc(NC(=O)c2ccccc2O)c(OC)c1 | 3 | 5.8* | 3 | 1 | 9
COC(=O)[C@]12C[C@H](CC(=O)NCc3cccs3)C(=O)N(CCc3ccc(OC)c(OC)c3)C1=C[C@H](C(C)(C)C)O[C@@H]2C | 1 | -2 | x | -2 | 0
CCCCCCCCNS(=O)(=O)CC1NCc2cc(OC)ccc21 (stereo unspecified) | 0 | -1 | x | -1 | 1
C[C@H](O)[C@@H]1CN2CCc3ccc(-c4ccc5c(c4)OCO5)cc3[C@@H]2C[C@@H]1N(C)CC1CCCCC1 | -1 | -1 | x | -1 | 3
O=C(O)C1CCC(Cn2c(SCc3cc(=O)n4ccccc4n3)nc3ccsc3c2=O)CC1 (stereo unspecified) | 0 | -2 | 5.0* | -2 | 0
CCOc1ccccc1N1C(=O)CC(Sc2n[nH]c(-c3ccccc3)n2)C1=O (stereo unspecified) | 0 | 1 | 4.8* | -1 | -1
CN(C)c1ccc(NC(=O)NC2CCCCN(Cc3cccc(Cl)c3)C2=O)cc1 (stereo unspecified) | -1 | -1 | x | -2 | 1
O=C(Nc1ccc(-c2cn3ccccc3n2)cc1)c1ccco1 | 4.3* | 5 | 2 | 0 | 12*
Cc1cc(Nc2ccc(F)c(Cl)c2)n2ncnc2n1 | 0 | -3 | 4.5* | -1 | 2
Cc1ccc(Oc2ccc(NC(=O)CCC(=O)OCC(=O)c3cccs3)cc2)cc1C | -1 | 1 | 4.5* | -2 | 5
